About 7,900 targets were measured; listed, in parts, are those with a hit and a random draw of the rest. About 0.6% of all pairs of compound and target were hits.

The values that follow come from the supplement of paper PMC10849652.

Chain of UniProt Q96QZ7 (Q96QZ7 whole entry, looked up): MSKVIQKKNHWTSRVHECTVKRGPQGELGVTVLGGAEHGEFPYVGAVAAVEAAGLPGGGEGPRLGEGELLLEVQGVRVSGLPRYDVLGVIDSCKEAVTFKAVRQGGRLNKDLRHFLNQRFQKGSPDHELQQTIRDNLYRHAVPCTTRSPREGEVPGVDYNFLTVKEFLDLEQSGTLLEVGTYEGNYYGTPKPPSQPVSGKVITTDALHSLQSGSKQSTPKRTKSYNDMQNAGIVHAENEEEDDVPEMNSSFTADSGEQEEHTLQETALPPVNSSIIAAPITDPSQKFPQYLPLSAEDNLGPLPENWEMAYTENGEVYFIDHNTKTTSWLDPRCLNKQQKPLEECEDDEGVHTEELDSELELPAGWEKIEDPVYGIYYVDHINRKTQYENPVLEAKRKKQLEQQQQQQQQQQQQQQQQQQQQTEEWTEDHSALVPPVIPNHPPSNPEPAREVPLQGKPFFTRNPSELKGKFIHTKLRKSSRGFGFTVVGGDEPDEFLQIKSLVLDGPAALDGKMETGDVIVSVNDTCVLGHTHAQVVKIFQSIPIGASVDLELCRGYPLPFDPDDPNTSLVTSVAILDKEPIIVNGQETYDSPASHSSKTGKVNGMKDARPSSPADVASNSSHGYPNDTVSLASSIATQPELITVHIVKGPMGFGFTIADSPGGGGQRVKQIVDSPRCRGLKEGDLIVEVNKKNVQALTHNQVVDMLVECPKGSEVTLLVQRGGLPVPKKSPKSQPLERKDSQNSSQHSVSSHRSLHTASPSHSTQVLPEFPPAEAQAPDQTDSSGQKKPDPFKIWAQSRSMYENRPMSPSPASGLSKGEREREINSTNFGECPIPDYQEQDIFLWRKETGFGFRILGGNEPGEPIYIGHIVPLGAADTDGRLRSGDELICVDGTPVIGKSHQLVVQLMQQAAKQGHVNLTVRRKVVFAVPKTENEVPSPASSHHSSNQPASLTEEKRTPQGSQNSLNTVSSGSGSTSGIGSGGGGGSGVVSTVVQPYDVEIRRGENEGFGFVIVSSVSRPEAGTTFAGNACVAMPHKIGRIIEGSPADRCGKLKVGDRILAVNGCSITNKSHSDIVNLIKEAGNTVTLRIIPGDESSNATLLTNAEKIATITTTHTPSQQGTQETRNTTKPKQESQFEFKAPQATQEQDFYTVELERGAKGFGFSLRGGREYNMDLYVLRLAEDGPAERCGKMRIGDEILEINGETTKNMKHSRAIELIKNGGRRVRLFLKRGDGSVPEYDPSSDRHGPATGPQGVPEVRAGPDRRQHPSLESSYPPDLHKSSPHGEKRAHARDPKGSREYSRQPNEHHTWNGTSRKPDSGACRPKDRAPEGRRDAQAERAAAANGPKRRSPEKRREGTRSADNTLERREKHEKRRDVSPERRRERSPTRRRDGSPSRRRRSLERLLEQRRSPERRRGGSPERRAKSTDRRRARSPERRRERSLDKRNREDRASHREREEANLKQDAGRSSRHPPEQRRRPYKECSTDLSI
Chain of UniProt Q9H0C8 (Q9H0C8 whole entry, looked up): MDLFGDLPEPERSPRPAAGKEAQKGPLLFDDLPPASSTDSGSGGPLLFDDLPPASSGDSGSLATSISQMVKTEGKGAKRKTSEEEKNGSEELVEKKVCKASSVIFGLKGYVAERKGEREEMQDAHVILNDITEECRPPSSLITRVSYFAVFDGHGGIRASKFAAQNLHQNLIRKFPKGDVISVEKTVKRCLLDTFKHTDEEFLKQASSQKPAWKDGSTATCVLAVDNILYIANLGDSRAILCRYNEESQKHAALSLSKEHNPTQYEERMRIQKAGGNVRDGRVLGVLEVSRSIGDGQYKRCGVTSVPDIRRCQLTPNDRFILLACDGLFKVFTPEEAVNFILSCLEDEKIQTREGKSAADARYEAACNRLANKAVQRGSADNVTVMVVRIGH
Chain of UniProt Q6P9B9 (Q6P9B9 whole entry, looked up): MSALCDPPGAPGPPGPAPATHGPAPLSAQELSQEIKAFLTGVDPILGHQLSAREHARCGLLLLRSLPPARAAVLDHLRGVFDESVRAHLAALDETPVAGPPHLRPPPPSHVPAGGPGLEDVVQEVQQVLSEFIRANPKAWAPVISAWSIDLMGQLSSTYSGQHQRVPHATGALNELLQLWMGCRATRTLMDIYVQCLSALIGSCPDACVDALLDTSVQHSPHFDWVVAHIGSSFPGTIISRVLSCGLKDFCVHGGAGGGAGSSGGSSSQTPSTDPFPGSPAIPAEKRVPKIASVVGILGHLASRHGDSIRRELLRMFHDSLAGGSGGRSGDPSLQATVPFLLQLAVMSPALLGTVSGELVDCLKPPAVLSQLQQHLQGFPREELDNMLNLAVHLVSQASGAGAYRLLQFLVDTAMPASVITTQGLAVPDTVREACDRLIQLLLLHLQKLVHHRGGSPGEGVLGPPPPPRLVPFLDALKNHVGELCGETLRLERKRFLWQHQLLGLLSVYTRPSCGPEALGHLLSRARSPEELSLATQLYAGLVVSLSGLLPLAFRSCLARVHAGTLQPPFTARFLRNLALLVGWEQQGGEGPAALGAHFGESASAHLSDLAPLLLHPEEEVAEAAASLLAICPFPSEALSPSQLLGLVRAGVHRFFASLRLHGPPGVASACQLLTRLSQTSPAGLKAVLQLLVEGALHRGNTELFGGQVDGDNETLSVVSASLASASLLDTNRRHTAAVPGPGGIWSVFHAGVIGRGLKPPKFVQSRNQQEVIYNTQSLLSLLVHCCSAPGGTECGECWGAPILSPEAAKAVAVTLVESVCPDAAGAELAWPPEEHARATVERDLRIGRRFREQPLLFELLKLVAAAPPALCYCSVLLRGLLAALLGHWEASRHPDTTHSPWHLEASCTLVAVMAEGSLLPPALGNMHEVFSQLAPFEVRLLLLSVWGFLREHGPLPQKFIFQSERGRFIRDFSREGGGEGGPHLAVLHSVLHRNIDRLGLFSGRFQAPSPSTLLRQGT
Chain of UniProt P23368 (P23368 whole entry, looked up): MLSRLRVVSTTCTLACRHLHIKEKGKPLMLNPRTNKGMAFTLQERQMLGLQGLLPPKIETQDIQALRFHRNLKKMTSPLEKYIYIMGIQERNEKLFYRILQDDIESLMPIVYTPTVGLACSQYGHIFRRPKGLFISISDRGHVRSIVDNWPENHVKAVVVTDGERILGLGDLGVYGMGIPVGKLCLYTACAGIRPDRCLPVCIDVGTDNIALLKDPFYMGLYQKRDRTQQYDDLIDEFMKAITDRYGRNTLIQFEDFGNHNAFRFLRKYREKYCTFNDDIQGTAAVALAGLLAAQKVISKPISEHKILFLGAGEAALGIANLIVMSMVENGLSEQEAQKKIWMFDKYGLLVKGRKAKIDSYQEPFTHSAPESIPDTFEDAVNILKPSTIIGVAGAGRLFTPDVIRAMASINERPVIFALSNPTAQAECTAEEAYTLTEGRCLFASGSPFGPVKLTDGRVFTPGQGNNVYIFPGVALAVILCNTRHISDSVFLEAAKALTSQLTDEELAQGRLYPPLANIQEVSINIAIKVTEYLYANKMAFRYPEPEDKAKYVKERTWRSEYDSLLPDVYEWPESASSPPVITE
Chain of UniProt Q8WV07 (Q8WV07 whole entry, looked up): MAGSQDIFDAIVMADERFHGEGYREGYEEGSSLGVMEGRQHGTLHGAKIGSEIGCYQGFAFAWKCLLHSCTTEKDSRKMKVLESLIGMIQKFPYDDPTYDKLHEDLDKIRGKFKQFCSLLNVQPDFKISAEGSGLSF
Chain of UniProt Q13422 (Q13422 whole entry, looked up): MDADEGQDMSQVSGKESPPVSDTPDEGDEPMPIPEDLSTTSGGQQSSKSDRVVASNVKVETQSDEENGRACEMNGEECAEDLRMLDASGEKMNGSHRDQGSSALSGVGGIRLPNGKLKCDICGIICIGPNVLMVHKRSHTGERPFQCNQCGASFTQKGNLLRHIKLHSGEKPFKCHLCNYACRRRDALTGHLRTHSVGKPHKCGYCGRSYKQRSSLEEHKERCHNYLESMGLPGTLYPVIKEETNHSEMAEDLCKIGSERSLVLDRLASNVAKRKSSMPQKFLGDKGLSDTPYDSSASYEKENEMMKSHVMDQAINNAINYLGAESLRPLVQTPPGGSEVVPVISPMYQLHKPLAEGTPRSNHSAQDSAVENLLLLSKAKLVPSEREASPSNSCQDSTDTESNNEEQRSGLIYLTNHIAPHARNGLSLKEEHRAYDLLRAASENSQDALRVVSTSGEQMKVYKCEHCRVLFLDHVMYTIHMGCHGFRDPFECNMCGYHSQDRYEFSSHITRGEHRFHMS
Chain of UniProt P01116 (P01116 whole entry, looked up): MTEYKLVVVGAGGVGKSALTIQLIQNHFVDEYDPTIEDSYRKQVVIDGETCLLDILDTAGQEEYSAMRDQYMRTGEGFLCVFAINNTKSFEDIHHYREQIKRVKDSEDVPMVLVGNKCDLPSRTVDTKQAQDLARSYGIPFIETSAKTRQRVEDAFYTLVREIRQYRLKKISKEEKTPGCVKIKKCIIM

Compound in the experiment: CC(C)N(C[C@H]1O[C@@H](n2cnc3c(N)ncnc32)[C@H](O)[C@@H]1O)[C@H]1C[C@@H](CCc2nc3cc(C(C)(C)C)ccc3[nH]2)C1 [pinometostat]
Nature of the experiment: log2 fold change, soluble protein after heating vs DMSO (PISA); higher = thermal stabilisation; K562 cells, 10 uM, 30 min; active = over 0.2 and 3.5 SD of the protein, either way, in both replicates (recomputed). The essentials:
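K562 cells (2×10^6 cells/mL) were treated with 10 μM compound for 30 min, and aliquots were heated for 3 min over 48°C-58°C. Pooled aliquots were extracted in PBS with 0.5% NP-40 at 4°C, and the supernatant after 21,000xg for 90 min was measured by TMTpro 16plex LC-MS/MS with channel sums equalised. Reported thermal stability, relative to control samples and from duplicates, is a log2 fold change.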
KPNA6 (UniProt O60684): the log2 fold change was 0.087 (inactive).

For the target KDM3B (UniProt Q7LBC6), the log2 fold change is -0.011 (inactive).

On to LMBRD2 (UniProt Q68DH5), for which the log2 fold change is 0.037 (inactive).

In the case of ME2 (UniProt P23368), the log2 fold change is -0.021 (inactive).

Consider ILKAP (UniProt Q9H0C8), for which the log2 fold change is -0.004 (inactive).

MFN2 (UniProt O95140): the log2 fold change was -0.017 (inactive).

As to INPP5B (UniProt P32019), the log2 fold change is 0.101 (inactive).

Take LARP1 (UniProt Q6PKG0): the log2 fold change is 0.109 (inactive).

Take MIER1 isoform 12 (UniProt Q8N108): the log2 fold change is -0.013 (inactive).

For the target L2HGDH (UniProt Q9H9P8), the log2 fold change is 0 (inactive).

Regarding KRAS isoform 2 (UniProt P01116), the log2 fold change was 0.014 (inactive).

On to LTO1 (UniProt Q8WV07), for which the log2 fold change is -0.028 (inactive).

With MFN1 (UniProt Q8IWA4), the log2 fold change was 0.018 (inactive).

Turning to IKZF1 (UniProt Q13422), the log2 fold change is 0.01 (inactive).

Regarding MAP3K7 (UniProt O43318), the log2 fold change is 0.102 (inactive).

Consider KIF3A (UniProt Q9Y496), for which the log2 fold change was 0.051 (inactive).

Consider IMMT isoform 4 (UniProt Q16891), for which the log2 fold change is -0.013 (inactive).

As to LDLR (UniProt P01130), the log2 fold change is -0.011 (inactive).

In the case of LMNA (UniProt P02545), the log2 fold change is -0.057 (inactive).

Turning to MAGI1 (UniProt Q96QZ7), the log2 fold change is 0.025 (inactive).

On to MAP3K4 isoform 2 (UniProt Q9Y6R4), for which the log2 fold change was 0.014 (inactive).

Regarding IWS1 (UniProt Q96ST2), the log2 fold change is 0.014 (inactive).

As for INTS5 (UniProt Q6P9B9), the log2 fold change is 0.033 (inactive).
